Measured values taken from paper PMC5540273 (PLoS ONE, 2017).

Columns and labels:
Details in all cases: concentration: 1 μM, replicates: in singlicate; n = 1
[1] = test system: BMPR1A
[2] = test system: BMPR1B
[3] = test system: BMPR2
[4] = test system: BMX
[5] = test system: BRAF
[6] = test system: T1, BRK
T1 construct: gene PTK6

[7] = test system: BRSK1
[8] = test system: BRSK2
[9] = test system: BTK
[10] = test system: BUB1
[11] = test system: CAMK1B
[12] = test system: CAMK1D
[13] = test system: CAMK1G
[14] = test system: CAMK1
[15] = test system: CAMK2A
[16] = test system: CAMK2B
[17] = test system: CAMK2D
[18] = test system: CAMK2G
[19] = test system: CAMK4
[20] = test system: CAMKK1
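Also: KINOMEscan kinase panel screen.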

SMILES	%Inh [1]	%Inh [2]	%Inh [3]	%Inh [4]	%Inh [5]	%Inh [6]	%Inh [7]	%Inh [8]	%Inh [9]	%Inh [10]	%Inh [11]	%Inh [12]	%Inh [13]	%Inh [14]	%Inh [15]	%Inh [16]	%Inh [17]	%Inh [18]	%Inh [19]	%Inh [20]
Cn1ccc2ncnc(Oc3ccc(Nc4nc5ccccc5[nH]4)cc3)c21	0%	0%	0%	0%	0%	0%	0%	2%	0%	0%	0%	0%	0%	0%	7%	5%	2%	0%	0%	14%
Fc1cc(Cl)ccc1Nc1ccnc2cc(-c3ccc(CN4CCCCC4)o3)ccc12 [GW560116]	0%	0%	0%	0%	0%	14%	2%	0%	0%	26%	0%	8%	0%	3%	0%	0%	8%	26%	0%	4%
Cc1cccc(-c2nc(Nc3cccc(C(N)=O)c3)c3ccccc3n2)n1 [GW876019]	74%	0%	14%	0%	0%	9%	18%	0%	9%	16%	0%	0%	9%	0%	0%	0%	7%	0%	3%	12%
Cn1ccc2ncnc(Oc3ccc(NC(=O)Nc4ccccc4)cc3)c21	0%	0%	0%	42%	0%	6%	0%	17%	0%	0%	4%	5%	22%	0%	0%	0%	13%	3%	0%	0%
COc1ccccc1CNC(=O)c1cc(C(=O)c2ccccc2C)c[nH]1 [GSK364507]	4%	0%	7%	8%	0%	12%	0%	95.2%	0%	33%	7%	0%	0%	9%	0%	0%	0%	12%	0%	7%
Cc1cccc(-c2cc(Nc3ccncc3)c3ccccc3n2)n1 [GSK223675]	0%	0%	0%	1%	0%	0%	0%	0%	0%	0%	25%	26%	6%	17%	0%	0%	20%	26%	0%	12%
CC(C)(C)c1ccc(C(=O)Nc2cn3cc(Cl)ccc3n2)cc1	0%	3%	0%	0%	9%	0%	0%	0%	0%	0%	0%	0%	0%	0%	3%	0%	3%	11%	6%	95.8%
CC(=O)Nc1nc2cnc(Nc3cc(NC(=O)c4cccc(CCC#N)c4)ccc3C)nc2s1	0%	0%	16%	7%	97.7%	0%	0%	11%	32%	14%	0%	30%	0%	25%	20%	0%	0%	0%	15%	0%
Cl.c1ccc(-c2n[nH]cc2-c2ccnc(-c3ccc(CN4CCOCC4)cc3)c2)nc1 [GW776245]	0%	52%	0%	13%	16%	0%	0%	21%	0%	0%	0%	27%	0%	22%	2%	5%	11%	13%	0%	26%
COc1cc2nccc(Nc3ccc(NC(=O)c4ccc(C)cc4)c(O)c3)c2cc1OC.Cl [GW440132]	1%	0%	0%	22%	0%	36%	0%	3%	32%	31%	0%	20%	6%	15%	0%	0%	17%	35%	0%	0%
COc1cc2ncnc(Nc3ccc4nc(-c5ccccc5)[nH]c4c3)c2cc1OC.Cl [GW282450]	0%	0%	0%	10%	0%	0%	0%	0%	0%	6%	0%	20%	0%	29%	0%	0%	1%	24%	0%	11%
Nc1nc(-c2nccs2)c(-c2ccnc3ccccc23)s1 [GW693542]	14%	10%	9%	0%	0%	3%	11%	0%	0%	47%	7%	27%	0%	30%	0%	0%	0%	13%	0%	6%
Cn1cncc1-c1ccc2ncnc(Nc3ccc(OCc4ccccc4)cc3)c2c1 [GW320571]	17%	0%	0%	28%	3%	15%	0%	0%	0%	26%	11%	23%	16%	23%	0%	0%	9%	10%	23%	0%
Cc1ccc(-c2cc(-c3c[nH]nc3-c3ccccn3)ccn2)cc1 [GW684088]	0%	18%	0%	36%	0%	3%	0%	0%	51%	40%	55%	13%	14%	9%	2%	0%	16%	25%	0%	30%
Cl.NC(=O)c1cccc(Nc2nccc(Nc3ccc(Oc4cccc(Cl)c4)c(Cl)c3)n2)c1 [GW659008]	0%	0%	3%	14%	0%	69%	0%	0%	0%	36%	0%	17%	9%	25%	0%	0%	5%	16%	0%	0%
COc1cccc(-c2cc(-c3c[nH]nc3-c3ccccn3)ccn2)c1 [GW680338]	0%	0%	10%	12%	12%	4%	3%	0%	0%	27%	22%	14%	0%	0%	0%	0%	16%	15%	0%	0%
CN1C(=O)C(Nc2ccc(Cl)c(C(=O)O)c2)=C(c2ccc(Cl)cc2)C1=O [SB-404290]	4%	0%	25%	0%	0%	0%	0%	0%	0%	0%	0%	17%	100%	22%	17%	0%	0%	18%	0%	0%
CCCc1ccc(S(=O)(=O)NC2CCN(c3ccnc(Nc4ccc(F)cc4)n3)C2)cc1 (stereo not drawn) [GSK1379715]	0%	0%	0%	2%	0%	0%	0%	0%	0%	29%	6%	0%	0%	0%	0%	0%	0%	0%	0%	12%
Cc1ccc(NC(=O)Nc2cc(C(C)(C)C)nn2-c2ccccc2)cc1 [GSK1014915]	0%	0%	37%	14%	74%	20%	100%	0%	0%	21%	33%	3%	0%	0%	0%	0%	0%	14%	0%	12%
COc1ccc(Nc2nccc(-c3cccc(NC(=O)c4cc5cc(F)ccc5[nH]4)c3)n2)cc1 [GSK1229782]	10%	0%	15%	16%	0%	22%	4%	12%	31%	64%	0%	20%	13%	36%	0%	0%	23%	34%	0%	20%
CC(C)(C)c1ccc(C(=O)Nc2cn3cc(-c4cccnc4)ccc3n2)cc1	34%	0%	1%	25%	0%	0%	6%	25%	0%	8%	24%	38%	12%	4%	6%	7%	24%	10%	0%	21%
